PubChem BioAssay
Activity calls are given as the source filed them.

How the values were obtained:
[1] = tested on: Plasmodium falciparum Sir2 (PF13_0152, Sir2A); assay: pfSir2 binders on small-molecule microarrays, primary screen, biochemical, small-molecule microarray, 635 nm fluorescence (AID 1098); details: small-molecule microarray binding, fluorescence 635 nm; higher = more signal;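 note: score merges spot fluorescence intensity with its signal-to-noise ratio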
[2] = small-molecule microarray binders of probe aDKK1, primary screen, biochemical, biotinylated probe, 635/667 nm fluorescence (AID 1099); details: higher = more signal;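 note: score merges 667nm spot fluorescence with signal to noise across triplicate slides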
[3] = small-molecule microarray binders of probe aCHRDL2, primary screen, biochemical, biotinylated probe, 635/667 nm fluorescence (AID 1100); details: higher = more signal
[4] = splicing luciferase reporter signal modulators, primary screen, spliceosome inhibition project, cell-based, HEK293, splice +/- reporter (AID 1101); details: luminescence, 24 h, higher = more signal, called active from +8 up or from −8 down;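 note: HEK293 cells carrying a splicing-competent luciferase reporter gene; test concentration not given here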
[5] = molecular target: Fibroblast growth factor 10 (Homo sapiens) (UniProt O15520); assay: FGF10 binders on small-molecule microarrays, primary screen, biochemical, small-molecule microarray, 635 nm fluorescence (AID 1102); details: FGF10 binding, fluorescence 635 nm, higher = more signal
Sequence of Fibroblast growth factor 10 (Homo sapiens) (O15520 whole entry, looked up): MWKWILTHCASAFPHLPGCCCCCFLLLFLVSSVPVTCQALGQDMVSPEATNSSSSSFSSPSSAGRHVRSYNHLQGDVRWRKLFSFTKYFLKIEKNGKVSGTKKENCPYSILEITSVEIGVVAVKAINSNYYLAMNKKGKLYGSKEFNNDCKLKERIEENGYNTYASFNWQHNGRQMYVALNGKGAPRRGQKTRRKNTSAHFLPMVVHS

[6] = tested on: glycogen synthase kinase-3 (GSK3A per assay name; protocol says GSK3B); assay: GSK3 binders on small-molecule microarrays, primary screen, biochemical, small-molecule microarray, 635 nm fluorescence, GSK3A (AID 1103); details: small-molecule microarray binding, fluorescence 635 nm; higher = more signal; note: the record names both GSK3A and GSK3B
[7] = molecular target: Epidermal growth factor receptor (Homo sapiens) (UniProt P00533); assay: EGFR binders on small-molecule microarrays, primary screen, biochemical, small-molecule microarray, 635 nm fluorescence (AID 1104); details: EGFR binding, higher = more signal;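 note: score merges 667 nm emission intensity with spot signal to noise over triplicate slides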
Sequence of Epidermal growth factor receptor (Homo sapiens) (P00533 whole entry, looked up): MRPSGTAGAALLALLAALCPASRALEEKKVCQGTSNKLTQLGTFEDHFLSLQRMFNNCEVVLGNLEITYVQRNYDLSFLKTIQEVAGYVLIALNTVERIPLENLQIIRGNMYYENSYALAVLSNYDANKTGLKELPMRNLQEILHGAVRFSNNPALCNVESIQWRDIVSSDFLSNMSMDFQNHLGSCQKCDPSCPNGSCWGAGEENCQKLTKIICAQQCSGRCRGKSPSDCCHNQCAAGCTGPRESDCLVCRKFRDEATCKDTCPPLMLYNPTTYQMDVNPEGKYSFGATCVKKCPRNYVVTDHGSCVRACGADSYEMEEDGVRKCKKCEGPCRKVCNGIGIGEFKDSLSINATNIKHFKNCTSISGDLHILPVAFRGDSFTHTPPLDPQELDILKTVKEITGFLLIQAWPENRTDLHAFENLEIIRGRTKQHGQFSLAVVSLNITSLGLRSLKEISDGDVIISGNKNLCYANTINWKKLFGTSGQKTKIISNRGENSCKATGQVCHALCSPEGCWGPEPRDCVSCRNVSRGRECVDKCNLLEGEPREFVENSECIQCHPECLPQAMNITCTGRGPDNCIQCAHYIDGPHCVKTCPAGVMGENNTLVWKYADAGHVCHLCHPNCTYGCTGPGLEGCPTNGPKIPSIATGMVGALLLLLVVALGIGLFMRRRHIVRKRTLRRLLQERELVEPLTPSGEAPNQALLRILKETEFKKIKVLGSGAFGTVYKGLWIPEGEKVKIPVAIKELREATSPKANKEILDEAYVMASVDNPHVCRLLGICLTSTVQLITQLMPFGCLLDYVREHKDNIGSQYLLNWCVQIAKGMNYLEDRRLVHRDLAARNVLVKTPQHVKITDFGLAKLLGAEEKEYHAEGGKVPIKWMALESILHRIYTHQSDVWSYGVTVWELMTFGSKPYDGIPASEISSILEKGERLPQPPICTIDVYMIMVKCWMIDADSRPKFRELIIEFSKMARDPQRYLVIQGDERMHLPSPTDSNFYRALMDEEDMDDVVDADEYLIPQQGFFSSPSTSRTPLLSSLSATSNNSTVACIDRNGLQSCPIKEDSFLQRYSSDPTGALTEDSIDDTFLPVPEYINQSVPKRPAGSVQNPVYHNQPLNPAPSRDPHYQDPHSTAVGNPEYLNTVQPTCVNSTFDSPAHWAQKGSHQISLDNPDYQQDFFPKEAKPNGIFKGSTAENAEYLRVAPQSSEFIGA

[8] = molecular target: Follistatin-related protein 3 (Homo sapiens) (UniProt O95633); assay: FSTL3 binders on small-molecule microarrays, primary screen, biochemical, small-molecule microarray, 635 nm fluorescence (AID 1105); details: FSTL3 binding, higher = more signal;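 note: score merges emission near 667 nm and signal to noise per printed spot across three slides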
Sequence of Follistatin-related protein 3 (Homo sapiens) (O95633 whole entry, looked up): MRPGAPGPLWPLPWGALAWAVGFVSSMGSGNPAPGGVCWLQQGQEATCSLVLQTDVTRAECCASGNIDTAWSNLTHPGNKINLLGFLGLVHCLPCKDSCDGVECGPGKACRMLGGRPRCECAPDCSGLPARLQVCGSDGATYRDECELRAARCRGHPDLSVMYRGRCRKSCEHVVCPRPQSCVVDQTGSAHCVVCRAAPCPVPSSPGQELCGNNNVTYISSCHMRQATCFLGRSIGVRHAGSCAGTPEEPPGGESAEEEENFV

[9] = molecular target: Dickkopf-related protein 1 (Homo sapiens) (UniProt O94907); assay: DKK1 binders on small-molecule microarrays, primary screen, biochemical, small-molecule microarray, 635 nm fluorescence scan (AID 1106); details: DKK1 binding, higher = more signal;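 note: score merges emission near 667 nm with signal to noise over three replicate slides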
Sequence of Dickkopf-related protein 1 (Homo sapiens) (O94907 whole entry, looked up): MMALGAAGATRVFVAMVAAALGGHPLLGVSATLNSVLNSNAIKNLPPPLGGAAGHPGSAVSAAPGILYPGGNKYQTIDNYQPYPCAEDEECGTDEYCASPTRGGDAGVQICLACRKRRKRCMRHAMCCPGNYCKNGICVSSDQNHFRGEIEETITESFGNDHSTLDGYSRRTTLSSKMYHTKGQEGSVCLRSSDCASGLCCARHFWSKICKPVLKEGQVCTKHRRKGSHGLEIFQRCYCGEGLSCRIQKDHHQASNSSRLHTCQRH

[10] = tested on: Inhibin beta A chain (activin A); assay: INHBA (activin A) binders on microarrays, primary screen, biochemical, small-molecule microarray, 635 nm fluorescence scan (AID 1107); details: small-molecule microarray binding, higher = more signal;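 note: mouse activin A protein probed at 4.33 µg/mL on printed slides; score merges bound-protein fluorescence near 667 nm with spot signal-to-noise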
[11] = tested on: Human papillomavirus type 1a protein E7 (residues 44-93); assay: HPV1a E7 fragment binders on microarrays, primary screen, biochemical, small-molecule microarray, residues 44-93, 635 nm fluorescence (AID 1108); details: small-molecule microarray binding, fluorescence 635 nm; higher = more signal;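 note: E7 fragment applied at 1 µg/mL in TBST for 1 h at 4 C; score combines spot fluorescence with its signal to noise ratio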
[12] = modulators of HCV replicon luciferase signal, primary screen, HCV replication inhibitor project, Huh7 cells, luciferase reporter (AID 1109); details: 48 h, higher = more signal;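 note: huh7 hepatoma cells harbouring a luciferase neomycin HCV replicon reporter; luciferase luminescence as measure of HCV replicon replication; test concentration not given here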
[13] = molecular target: Left-right determination factor 2 (Homo sapiens) (UniProt O00292); assay: LEFTY2 binders on small-molecule microarrays, primary screen, biochemical, small-molecule microarray, 635 nm fluorescence scan (AID 1110); details: LEFTY2 binding, higher = more signal
Sequence of Left-right determination factor 2 (Homo sapiens) (O00292 whole entry, looked up): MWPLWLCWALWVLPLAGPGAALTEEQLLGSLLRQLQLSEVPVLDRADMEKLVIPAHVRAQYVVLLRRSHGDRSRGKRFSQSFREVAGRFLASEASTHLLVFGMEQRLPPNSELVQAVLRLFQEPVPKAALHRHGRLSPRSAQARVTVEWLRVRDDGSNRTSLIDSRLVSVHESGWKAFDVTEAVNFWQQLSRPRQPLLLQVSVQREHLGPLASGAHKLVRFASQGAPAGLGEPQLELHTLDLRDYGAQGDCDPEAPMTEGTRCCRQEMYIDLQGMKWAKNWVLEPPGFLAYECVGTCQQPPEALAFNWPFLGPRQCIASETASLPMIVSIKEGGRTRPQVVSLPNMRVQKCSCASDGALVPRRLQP

[14] = molecular target: Calmodulin-1 (Homo sapiens) (UniProt P0DP23); assay: CALM1 binders on microarrays, EGTA buffer, profiling panel, biochemical, small-molecule microarray, Cy5-labelled CALM1 (AID 1111); details: Cy5-CALM1 binding fluorescence, higher = more signal;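 note: labelled calmodulin applied in Tris saline Tween buffer holding calcium plus EGTA and DTT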
[15] = molecular target: Calmodulin-1 (Homo sapiens) (UniProt P0DP23); assay: calcium-bound CALM1 binders on microarrays, profiling panel, artefact control for SMM control-protein annotation, biochemical, small-molecule microarray, Cy5-labelled CALM1, plus calcium (AID 1112); details: Cy5-CALM1 binding fluorescence, higher = more signal;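 note: score merges spot fluorescence with signal to noise from triplicate slides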
[16] = small-molecule microarray binders of probe aWnt5a, primary screen, biochemical, biotinylated probe, 635/667 nm fluorescence (AID 1113); details: higher = more signal;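 note: score merges 667 nm fluorescence intensity with signal-to-noise per printed feature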
[17] = small-molecule microarray binders of probe aShh, primary screen, biochemical, biotinylated probe, 635/667 nm fluorescence (AID 1114); details: higher = more signal;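 note: probe is biotin-labelled aShh protein from a stem cell growth factor screen; measures binding of labelled protein to compounds printed on the slide; score merges feature fluorescence at 667 nm with signal-to-noise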
[18] = small-molecule microarray binders of probe aNog, primary screen, biochemical, biotinylated probe, 635/667 nm fluorescence (AID 1115); details: higher = more signal;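 note: probe is biotinylated aNog protein used at 0.15 µg/mL for 1 h at 4 C; z-score combines 667 nm fluorescence of each spot with its signal to noise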
[19] = molecular target: Torsin-1A-interacting protein 1 (Homo sapiens) (UniProt Q5JTV8); assay: LAP1 binders from COS7 cell lysate, primary screen, small-molecule microarray, 635/667 nm fluorescence (AID 1116); details: COS7-hLAP1 lysate binding, 635 nm fluorescence, higher = more signal
Sequence of Torsin-1A-interacting protein 1 (Homo sapiens) (Q5JTV8 whole entry, looked up): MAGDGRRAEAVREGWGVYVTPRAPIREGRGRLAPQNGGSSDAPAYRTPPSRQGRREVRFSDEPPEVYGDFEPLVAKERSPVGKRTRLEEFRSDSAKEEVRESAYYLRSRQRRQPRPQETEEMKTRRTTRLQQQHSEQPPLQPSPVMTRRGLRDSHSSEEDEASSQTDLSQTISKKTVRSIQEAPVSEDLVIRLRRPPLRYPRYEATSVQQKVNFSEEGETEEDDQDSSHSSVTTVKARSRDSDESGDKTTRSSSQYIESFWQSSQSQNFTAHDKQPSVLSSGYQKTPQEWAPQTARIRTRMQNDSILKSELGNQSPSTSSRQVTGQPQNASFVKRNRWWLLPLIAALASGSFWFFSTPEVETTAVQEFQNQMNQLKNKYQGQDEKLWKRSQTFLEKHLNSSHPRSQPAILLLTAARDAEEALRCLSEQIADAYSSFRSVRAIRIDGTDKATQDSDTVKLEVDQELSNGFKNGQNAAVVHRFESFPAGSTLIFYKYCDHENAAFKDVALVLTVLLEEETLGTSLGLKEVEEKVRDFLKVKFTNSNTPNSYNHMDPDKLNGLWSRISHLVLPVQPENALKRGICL

[20] = molecular target: Alpha-bungarotoxin (Bungarus multicinctus) (UniProt P60615); assay: alpha-bungarotoxin binders on microarray, profiling panel, artefact control for SMM control protein annotation, biochemical, small-molecule microarray, Alexa647 label, 635/667 nm fluorescence (AID 1117); details: alpha-BTX-A647 binding fluorescence, higher = more signal
Sequence of Alpha-bungarotoxin (Bungarus multicinctus) (P60615 whole entry, looked up): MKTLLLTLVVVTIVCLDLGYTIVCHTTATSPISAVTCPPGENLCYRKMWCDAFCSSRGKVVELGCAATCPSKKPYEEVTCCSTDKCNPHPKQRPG

Compound	composite z-score [1]	composite z-score [2]	composite z-score [3]	z-score [4]	composite z-score [5]	composite z-score [6]	composite z-score [7]	composite z-score [8]	composite z-score [9]	composite z-score [10]	composite z-score [11]	z-score [12]	composite z-score [13]	composite z-score [14]	composite z-score [15]	composite z-score [16]	composite z-score [17]	composite z-score [18]	composite z-score [19]	composite z-score [20]
COC(=O)[C@@]1(Cc2ccc(OC)cc2)[C@H]2c3cc(C(=O)N4CCCC4)n(CCF)c3C[C@H]2CN1C(=O)c1ccccc1	1.05	2.71	1.56	-2.55 (inactive)	1.35	0.383	1.46	0.942	-0.226	0.823	0.632	-1.27	-0.191	2.03	0.77	1.34	2.55	3.06	1.19	1.04
Cc1ccc(S[C@]2(C(=O)NCCN3CCOCC3)CC(=O)N(C3Cc4ccccc4C3)[C@@H]2c2ccc(CO)cc2)cc1	1.48	0.0662	0.64	-0.0221 (inactive)	-0.644	-1.2	-1	-0.804	-0.866	0.345	1.36	-1.56	-1.59	-0.482	-0.399	-0.0425	-0.181	0.775	0.143	0.0451
COC(=O)c1c(CC[C@@H](CO)NC(=O)N[C@@H](C)Cn2cc(C3(O)CCCC3)nn2)oc(C(C)=O)c1C(=O)OC	0.513	-0.196	-0.206	-1.45 (inactive)	0.308	-0.161	0.0477	0.104	-0.217	-0.338	0.467	0.884	0.0541	-0.186	-0.467	-0.0758	-0.0709	-0.368	0.711	0.282
C=CCN1C(=O)[C@@]2(O[C@@H](CCn3cc([C@H](O)c4ccccc4)nn3)[C@H]([Si](C)(C)c3ccc(OC)cc3)[C@H]2C)c2cc(NC(=O)c3ccc(OC)cc3)ccc21	0.185	0.041	0.143	-0.345 (inactive)	-0.0229	0.0579	-0.128	0.382	0.183	1.07	0.795	-3.99	0.426	0.607	0.14	-0.0735	0.0815	0.338	0.385	0.627
NC(=O)NCC#Cc1ccc2c(c1)[C@]1(C(=O)N2)[C@H](c2ccc(OCCO)cc2)N2[C@H](c3ccccc3)[C@H](c3ccccc3)OC(=O)[C@H]2[C@@H]1C(=O)N1CCCCCCC1	1.72	2.51	1.17	0.238 (inactive)	1.5	1.27	1.71	1.64	2.25	1.5	1.46	-1.02	1.73	2.77	1.2	1.38	0.565	3.11	4.35	1.77
